Experiment [1] concerns the target Thyrotropin-releasing hormone receptor (Homo sapiens) (UniProt P34981). In words: qHTS assay to identify small molecule agonists of the thyrotropin-releasing hormone receptor (TRHR) signaling pathway (AID 1346891; calls by dose curve;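 further: HEK293 cells expressing TRHR with calcium dye readout; series mostly up to about 58 µM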). Put shortly: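 HEK293/TRHR cells, 1500 per well, 18 h 37 °C; Ca dye 2 h 37 °C; pin-tool compound addition (agonist mode); kinetic fluorescence 3 min, 1 s reads; 15 concentrations, triplicate.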

Experiment [2] in a line: Human pregnane X receptor (PXR) small molecule agonists, qHTS cell viability counter screen (AID 1346977). Further: nearly all actives have a fitted effect of over 50% in size. In short, it runs like this: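 Fluorescence read-out (CellTiter-Fluor) of viability in PXR-Luc HepG2 cells, multiplexed with the luciferase agonist read. Compounds in DMSO added after 5hr plating; 24hr total exposure at 37C, 5% CO2.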
For orientation: In qHTS, concentration-response curves come from the screen itself.

Experiment [3] is described as follows: Caspase-3/7 induction in HepG2 cells by small molecules, qHTS assay (AID 1346978). Further: nearly all actives have a fitted effect of over 15% in size. Put shortly: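 Wild-type HepG2 cells, 2,000/well, settled 5 hr at 37 C and 5% CO2, then compound-treated for 17 hr; caspase-3/7 activity read by luminescent Caspase-Glo 3/7 after 30 min at room temperature.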
Experiment [4] in a line: Caspase-3/7 induction in CHO-K1 cells by small molecules, qHTS assay (AID 1346980). Further: nearly all actives have a fitted effect of over 15% in size. Put shortly: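 Wild-type CHO-K1 cells exposed to compounds for 17hr at 37 C, 5% CO2. Caspase-3/7 activity then measured by Caspase-Glo 3/7 luminescence after 30min at room temperature.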
Experiment [5] is described as follows: Caspase-3/7 induction in HepG2 cells by small molecules, qHTS cell viability counter screen (AID 1346981). Further: series mostly up to about 92 µM; nearly all actives have a fitted effect of over 30% in size. Put shortly:
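Fluorescence read-out of live-cell protease activity (CellTiter-Fluor) after 1 hr with reagent. This was measured in the same wells as the caspase-3/7 luminescence, on HepG2 cells exposed to DMSO-dissolved compounds for 16 hr at 37 C.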

Experiment [6] deals with Nuclear receptor subfamily 1 group I member 2 (Homo sapiens) (UniProt O75469). The experiment in a line: Human pregnane X receptor (PXR) small molecule agonists, qHTS assay (AID 1346982). Further: nearly all actives have a fitted effect of over 35% in size. Further: potency means the concentration at half of the fitted maximal effect. In short, it runs like this: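 HepG2 PXR-Luc reporter line, 5% charcoal-stripped FBS; 5 hr pre-incubation, compound (DMSO) 24 hr at 37 C/5% CO2; ONE-Glo 30 min RT; luminescence read-out.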

Experiment [7] addresses Acetylcholinesterase (Homo sapiens) (UniProt P22303). In words: Acetylcholinesterase (AChE) small molecule antagonists: colormetric cell-based qHTS assay (AID 1347395; calls by dose curve; further: nearly all actives have a fitted effect of over 30% in size; further: potency means the concentration at half of the fitted maximal effect). Put shortly:
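SH-SY5Y cells; cpd 30 min 37 C; + DTNB/acetylthiocholine, 90 min 37 C; colorimetric thiocholine read; qHTS.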

Experiment [8] has the same target. In words: Acetylcholinesterase (AChE) small molecule antagonists: enzyme-based qHTS assay (AID 1347397; calls by dose curve; further: nearly all actives have a fitted effect of over 55% in size; further: potency means the concentration at half of the fitted maximal effect). The following applies: Potency: AChE enzyme activity inhibition; outcome: AChE enzyme activity inhibition. In short, it runs like this:
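Colorimetric DTNB read-out of thiocholine released from acetylthiocholine by recombinant human AChE (50 mU/mL as dispensed). Compounds were preincubated 30 min at RT before substrate/DTNB addition, with a 10 min RT reaction.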

The target is the same in experiment [9]. The experiment in a line: Acetylcholinesterase (AChE) small molecule antagonists: fluorescence cell-based qHTS assay (AID 1347398; calls by dose curve; further: nearly all actives have a fitted effect of over 50% in size; further: potency means the concentration at half of the fitted maximal effect). Conditions: Potency: AChE activity; outcome: AChE activity. In short, it runs like this:
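SH-SY5Y, 2,000 cells/well, attached overnight; cmpd 30 min 37 C; acetylthiocholine/Thiolite Green cocktail 40 min RT; fluorescence Ex/Em 490/520 nm.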

In experiment [10] the target is Cytochrome P450 2D6 (Homo sapiens) (UniProt P10635). The experiment in a line: Cytochrome P450 Family 2 Subfamily D Member 6 (CYP2D6) small molecule antagonists: luciferase reporter qHTS assay (AID 1671196). Further: nearly all actives have a fitted effect of over 50% in size. Further: potency means the concentration at half of the fitted maximal effect. In short, it runs like this: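 Luminogenic proluciferin substrate, CYP2D6 enzyme; 10 min RT preincubation with compound, NADPH regeneration system added, 1 h RT. Stop/detection reagent, 20 min RT, luminescence read (RLU). Signal proportional to CYP activity.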

For experiment [11], the target named is Cytochrome P450 2C19 (Homo sapiens) (UniProt P33261). In words: Cytochrome P450 Family 2 Subfamily C Member 19 (CYP2C19) small molecule antagonists: luciferase reporter qHTS assay (AID 1671197). Further: nearly all actives have a fitted effect of over 65% in size. Further: potency means the concentration at half of the fitted maximal effect. Put shortly:
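Enzyme-substrate mix with proluciferin substrate (P450-Glo CYP2C19 system) preincubated with compounds 10 min at room temperature; NADPH regeneration solution added, 37C for 1 h; detection reagent stops reaction, luminescence read after 20 min. Ketoconazole positive control.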

Experiment [12] deals with Cytochrome P450 2C9 (Homo sapiens) (UniProt P11712). The experiment in a line: Cytochrome P450 Family 2 Subfamily C Member 9 (CYP2C9) small molecule antagonists: luciferase reporter qHTS assay (AID 1671198). Further: nearly all actives have a fitted effect of over 50% in size. Further: potency means the concentration at half of the fitted maximal effect. Put shortly:
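P450-Glo proluciferin substrate with CYP2C9 enzyme; 10 min RT preincubation, then NADPH regeneration 1 h at 37C; luciferin detection reagent 20 min RT, luminescence in relative luminescence units.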

For experiment [13], the target named is Cytochrome P450 1A2 (Homo sapiens) (UniProt P05177). In words: Cytochrome P450 Family 1 Subfamily A Member 2 (CYP1A2) small molecule antagonists: luciferase reporter qHTS assay (AID 1671199). Further: nearly all actives have a fitted effect of over 50% in size. Further: potency means the concentration at half of the fitted maximal effect. Put shortly: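 Luminescence readout (relative luminescence units) after luciferin detection reagent, 20 min RT. Preceded by 1 h room-temperature CYP1A2 reaction with NADPH regeneration solution following 10 min compound preincubation with enzyme and proluciferin substrate. Furafylline positive control.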
In general terms: Reporter assays use an easily measured gene product as a stand-in for the process of interest.

Experiment [14] concerns the target Voltage-gated inwardly rectifying potassium channel KCNH2 (Homo sapiens) (UniProt Q12809). In words: Human Ether-a-go-go-Related Gene (hERG) channel small molecule antagonists: fluorescence cell-based qHTS assay (AID 1671200). In short, it runs like this:
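Read-out: thallium influx as a surrogate for potassium, tracked as fluorescence (480 nm ex/540 nm em) every second for 2 min after Stimulus Buffer addition in dye-loaded hERG-U2OS cells.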
In general terms: The hERG channel carries a current that helps repolarise heart muscle cells.

Experiment [15] addresses Acetylcholinesterase (Homo sapiens) (UniProt P22303). In words: Acetylcholinesterase (AChE) small molecule antagonists: enzyme-based qHTS assay with human liver microsomes (AID 1347399; calls by dose curve; further: nearly all actives have a fitted effect of over 60% in size; further: potency means the concentration at half of the fitted maximal effect). Conditions: Potency: qHTS inhibition; outcome: qHTS inhibition. Put shortly:
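Recombinant human AChE (50 mU/mL in the enzyme mix) and human liver microsomes (0.25 mg/mL final) were preincubated with compound and NADPH (0.25 mg/mL final) for 30 min at 37 C. Acetylthiocholine/DTNB was then added; thiocholine was read colorimetrically after 10 min at room temperature.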

For experiment [16], the target named is Cytochrome P450 3A4 (Homo sapiens) (UniProt P08684). In words: Cytochrome P450 Family 3 Subfamily A Member 4 (CYP3A4) small molecule antagonists: luciferase reporter qHTS assay (AID 1671201). Further: nearly all actives have a fitted effect of over 50% in size. Further: potency means the concentration at half of the fitted maximal effect. In short, it runs like this: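 Luminescent readout (RLU) proportional to CYP3A4 activity, from luciferin generated off a proluciferin substrate. Enzyme–substrate mix plus compound 10 min at room temp, NADPH regeneration 1 h, detection reagent 20 min.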

In experiment [17] the target is Nuclear receptor subfamily 1 group I member 2 (Rattus norvegicus) (UniProt Q9R1A7). In words: Rat pregnane X receptor (rPXR) activation by small molecules, qHTS assay (AID 1346983). Further: nearly all actives have a fitted effect of over 20% in size. Conditions: rPXR luciferase reporter cells, One-Glo luminescence, 24 h; active compounds read high. Put shortly:
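Cell-based rPXR activation assay: rPXR cells, 2,000 per well, rested 5hr at 37 C, then exposed to compounds in DMSO for 24 hr at 37 C. Luciferase activity read by One-Glo luminescence after 30 min at room temperature.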

Experiment [18] concerns the target Nuclear receptor subfamily 1 group I member 2 (Homo sapiens) (UniProt O75469). The experiment in a line: Human pregnane X receptor (PXR) activation by small molecules, qHTS assay (AID 1346985). Further: nearly all actives have a fitted effect of over 40% in size. Put shortly: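 DPX-2 cells (HepG2 co-transfected with a PXR response element and a CYP3A4-promoter luciferase construct) were seeded at 2,000 per well, rested 5 hr at 37C, then exposed to DMSO-dissolved compounds for 24 hr. Activation was read as luciferase luminescence.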

Unmarked numbers belong to inactive results. Results filed as inconclusive are left out. Calls of active or inactive are those of the source. Unless noted, the call rests on the fitted dose curve; in most records, active means well fitted curve in the direction sought with a large enough effect in the repeat runs; inconclusive means weak or mixed curves; inactive means no such curve, though single readings can be large; an effect the other way counts as inactive or inconclusive.
On the % scale 0 is the no-effect control and ±100 the full control effect.

Chain of Thyrotropin-releasing hormone receptor (Homo sapiens) (P34981 whole entry, looked up): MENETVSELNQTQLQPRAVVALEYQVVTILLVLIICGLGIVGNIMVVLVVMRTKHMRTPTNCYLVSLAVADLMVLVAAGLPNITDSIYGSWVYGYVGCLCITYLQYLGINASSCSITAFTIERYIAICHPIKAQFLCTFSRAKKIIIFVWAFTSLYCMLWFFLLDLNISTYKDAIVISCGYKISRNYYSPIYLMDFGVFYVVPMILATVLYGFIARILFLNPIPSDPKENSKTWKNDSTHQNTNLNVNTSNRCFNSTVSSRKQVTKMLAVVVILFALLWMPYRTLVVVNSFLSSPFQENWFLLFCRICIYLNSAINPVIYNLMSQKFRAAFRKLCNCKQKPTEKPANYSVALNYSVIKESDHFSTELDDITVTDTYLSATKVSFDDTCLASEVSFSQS
Chain of Voltage-gated inwardly rectifying potassium channel KCNH2 (Homo sapiens) (Q12809 whole entry, looked up): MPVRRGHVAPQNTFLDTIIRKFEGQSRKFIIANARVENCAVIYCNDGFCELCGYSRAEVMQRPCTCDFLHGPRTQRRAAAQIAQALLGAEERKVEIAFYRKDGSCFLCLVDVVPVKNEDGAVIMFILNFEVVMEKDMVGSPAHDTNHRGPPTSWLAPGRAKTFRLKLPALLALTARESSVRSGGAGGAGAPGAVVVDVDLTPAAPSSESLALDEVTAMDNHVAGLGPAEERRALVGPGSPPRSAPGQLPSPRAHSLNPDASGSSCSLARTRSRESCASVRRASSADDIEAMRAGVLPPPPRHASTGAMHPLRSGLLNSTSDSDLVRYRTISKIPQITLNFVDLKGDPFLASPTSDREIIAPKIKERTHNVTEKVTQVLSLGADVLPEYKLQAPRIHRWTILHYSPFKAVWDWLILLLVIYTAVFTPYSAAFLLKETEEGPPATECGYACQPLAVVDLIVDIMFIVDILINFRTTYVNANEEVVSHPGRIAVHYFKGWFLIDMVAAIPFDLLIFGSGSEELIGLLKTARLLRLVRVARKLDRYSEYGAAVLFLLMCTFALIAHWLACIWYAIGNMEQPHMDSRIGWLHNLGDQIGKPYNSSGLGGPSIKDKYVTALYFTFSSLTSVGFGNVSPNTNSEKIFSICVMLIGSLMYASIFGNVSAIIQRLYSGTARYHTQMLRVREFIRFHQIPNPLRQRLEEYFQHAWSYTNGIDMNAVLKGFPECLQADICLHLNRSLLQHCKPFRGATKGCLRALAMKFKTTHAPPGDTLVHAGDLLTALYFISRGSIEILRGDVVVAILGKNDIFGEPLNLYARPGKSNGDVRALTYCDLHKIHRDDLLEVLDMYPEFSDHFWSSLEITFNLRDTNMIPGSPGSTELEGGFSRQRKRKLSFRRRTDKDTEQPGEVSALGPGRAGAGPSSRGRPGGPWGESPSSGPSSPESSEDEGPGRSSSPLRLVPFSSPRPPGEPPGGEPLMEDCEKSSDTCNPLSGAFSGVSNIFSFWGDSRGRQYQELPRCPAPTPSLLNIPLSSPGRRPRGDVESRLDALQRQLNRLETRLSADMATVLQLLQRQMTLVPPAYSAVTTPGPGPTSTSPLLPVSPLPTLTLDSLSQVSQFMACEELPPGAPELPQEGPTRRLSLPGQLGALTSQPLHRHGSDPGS
Chain of Cytochrome P450 2D6 (Homo sapiens) (P10635 whole entry, looked up): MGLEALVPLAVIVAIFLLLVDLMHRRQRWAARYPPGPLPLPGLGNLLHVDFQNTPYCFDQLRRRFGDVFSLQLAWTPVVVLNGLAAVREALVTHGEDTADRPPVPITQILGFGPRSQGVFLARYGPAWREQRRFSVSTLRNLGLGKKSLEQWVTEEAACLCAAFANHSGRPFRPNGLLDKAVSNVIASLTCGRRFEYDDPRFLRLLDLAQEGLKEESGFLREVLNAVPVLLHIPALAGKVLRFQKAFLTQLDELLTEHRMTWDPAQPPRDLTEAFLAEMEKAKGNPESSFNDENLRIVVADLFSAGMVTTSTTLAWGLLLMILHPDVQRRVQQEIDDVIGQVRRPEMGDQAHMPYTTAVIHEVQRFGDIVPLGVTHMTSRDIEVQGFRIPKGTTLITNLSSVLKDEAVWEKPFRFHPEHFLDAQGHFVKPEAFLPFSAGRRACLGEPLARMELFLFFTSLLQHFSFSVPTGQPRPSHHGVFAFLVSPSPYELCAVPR
Chain of Cytochrome P450 1A2 (Homo sapiens) (P05177 whole entry, looked up): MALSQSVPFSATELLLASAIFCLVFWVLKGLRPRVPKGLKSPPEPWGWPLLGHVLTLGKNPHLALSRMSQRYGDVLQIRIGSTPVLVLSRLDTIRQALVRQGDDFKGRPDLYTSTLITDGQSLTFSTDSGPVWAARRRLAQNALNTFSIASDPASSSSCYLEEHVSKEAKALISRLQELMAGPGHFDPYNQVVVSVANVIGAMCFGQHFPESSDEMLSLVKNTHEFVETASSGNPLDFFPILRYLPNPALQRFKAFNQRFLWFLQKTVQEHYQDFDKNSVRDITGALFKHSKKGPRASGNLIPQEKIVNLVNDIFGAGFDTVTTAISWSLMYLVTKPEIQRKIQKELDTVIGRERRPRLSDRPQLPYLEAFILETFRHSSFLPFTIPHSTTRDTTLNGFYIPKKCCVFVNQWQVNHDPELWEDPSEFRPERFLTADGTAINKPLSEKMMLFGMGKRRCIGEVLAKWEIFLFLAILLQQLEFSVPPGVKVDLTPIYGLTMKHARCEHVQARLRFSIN
Chain of Cytochrome P450 2C19 (Homo sapiens) (P33261 whole entry, looked up): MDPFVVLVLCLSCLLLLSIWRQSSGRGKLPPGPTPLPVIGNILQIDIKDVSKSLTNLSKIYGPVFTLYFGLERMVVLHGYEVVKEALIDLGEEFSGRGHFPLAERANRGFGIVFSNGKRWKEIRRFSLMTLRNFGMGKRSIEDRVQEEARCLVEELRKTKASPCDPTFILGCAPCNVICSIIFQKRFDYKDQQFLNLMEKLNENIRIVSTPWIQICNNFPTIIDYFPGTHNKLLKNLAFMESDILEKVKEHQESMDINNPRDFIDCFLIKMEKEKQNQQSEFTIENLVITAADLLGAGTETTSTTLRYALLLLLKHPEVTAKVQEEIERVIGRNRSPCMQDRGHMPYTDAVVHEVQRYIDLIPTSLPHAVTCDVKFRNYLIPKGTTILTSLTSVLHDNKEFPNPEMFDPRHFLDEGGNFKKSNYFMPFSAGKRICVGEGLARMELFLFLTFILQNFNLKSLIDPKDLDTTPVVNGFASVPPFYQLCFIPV
Chain of Acetylcholinesterase (Homo sapiens) (P22303 whole entry, looked up): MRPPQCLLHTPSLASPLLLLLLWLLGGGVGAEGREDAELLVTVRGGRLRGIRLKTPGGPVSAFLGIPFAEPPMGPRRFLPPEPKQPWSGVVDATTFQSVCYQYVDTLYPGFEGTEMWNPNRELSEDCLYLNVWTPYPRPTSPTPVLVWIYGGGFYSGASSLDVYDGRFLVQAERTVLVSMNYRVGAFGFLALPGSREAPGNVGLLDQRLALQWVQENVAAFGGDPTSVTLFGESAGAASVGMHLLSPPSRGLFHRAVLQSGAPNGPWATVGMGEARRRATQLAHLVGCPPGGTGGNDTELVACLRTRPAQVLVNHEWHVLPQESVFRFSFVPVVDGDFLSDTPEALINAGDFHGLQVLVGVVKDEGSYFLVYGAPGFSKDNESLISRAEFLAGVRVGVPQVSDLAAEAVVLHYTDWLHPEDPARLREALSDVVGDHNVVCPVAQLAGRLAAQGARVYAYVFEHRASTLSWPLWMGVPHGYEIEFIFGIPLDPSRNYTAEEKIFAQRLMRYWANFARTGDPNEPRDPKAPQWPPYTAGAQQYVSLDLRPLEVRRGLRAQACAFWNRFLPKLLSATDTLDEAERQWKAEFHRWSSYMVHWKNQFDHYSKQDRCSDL
Chain of Nuclear receptor subfamily 1 group I member 2 (Homo sapiens) (O75469 whole entry, looked up): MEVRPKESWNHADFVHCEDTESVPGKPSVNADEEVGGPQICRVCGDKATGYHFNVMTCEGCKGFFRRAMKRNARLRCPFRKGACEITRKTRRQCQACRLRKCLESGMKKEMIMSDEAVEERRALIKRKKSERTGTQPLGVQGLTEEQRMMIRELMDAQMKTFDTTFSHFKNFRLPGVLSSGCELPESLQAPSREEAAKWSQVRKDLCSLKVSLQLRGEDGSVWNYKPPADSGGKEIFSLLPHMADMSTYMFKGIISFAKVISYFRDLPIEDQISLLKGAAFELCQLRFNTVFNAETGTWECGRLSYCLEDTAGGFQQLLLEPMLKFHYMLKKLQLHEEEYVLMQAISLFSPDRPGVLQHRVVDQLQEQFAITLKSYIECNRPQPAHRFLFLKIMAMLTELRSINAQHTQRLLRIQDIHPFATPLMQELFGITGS
Chain of Cytochrome P450 3A4 (Homo sapiens) (P08684 whole entry, looked up): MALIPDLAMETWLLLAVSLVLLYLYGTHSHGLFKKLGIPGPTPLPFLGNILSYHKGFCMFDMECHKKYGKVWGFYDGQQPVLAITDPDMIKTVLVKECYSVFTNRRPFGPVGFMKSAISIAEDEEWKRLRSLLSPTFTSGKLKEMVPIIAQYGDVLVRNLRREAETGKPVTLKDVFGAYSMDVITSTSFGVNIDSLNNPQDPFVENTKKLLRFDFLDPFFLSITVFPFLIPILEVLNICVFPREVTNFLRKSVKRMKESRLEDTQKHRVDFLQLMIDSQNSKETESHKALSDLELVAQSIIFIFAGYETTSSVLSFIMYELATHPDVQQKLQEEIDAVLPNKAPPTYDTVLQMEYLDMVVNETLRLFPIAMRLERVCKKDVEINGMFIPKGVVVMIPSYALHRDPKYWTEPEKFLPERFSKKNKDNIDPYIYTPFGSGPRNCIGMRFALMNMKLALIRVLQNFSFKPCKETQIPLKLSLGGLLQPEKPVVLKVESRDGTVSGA

Regarding `CC(Cc1ccccc1)NCCn1cnc2c1c(=O)n(C)c(=O)n2C` (centres undefined), the molecule was classed as inactive in experiment [1], in experiment [3] and in experiment [4]. The Potency entry in experiment [2], in experiment [5], in [6], in experiment [7], in experiment [8] and in experiment [9] was “inactive” throughout. Besides, the Potency entry in experiment [12], in [13] and in experiment [14] was “inactive” in each case. Also, the Potency is 4.96 µM (active) in experiment [10] and 78.7 µM (active) in experiment [11].

As for `O=C(Cl)C(Cl)(Cl)Cl`, the result in experiment [1], in experiment [3] and in experiment [4] was inactive. The Potency result in [2], in experiment [5], in [7], in experiment [9], in experiment [15] and in [11] was “inactive” throughout. The Potency entry in experiment [12], in [13], in experiment [14] and in experiment [16] was “inactive” in each case. For the same molecule, the Potency in experiment [6] was 43.5 µM (active).

In the case of `COc1ccc(CN2CCNCC2)c(OC)c1OC`, the result in [1], in experiment [3] and in experiment [4] was inactive. Further, the Potency entry in [2], in experiment [5], in experiment [7], in experiment [8], in experiment [9] and in [15] was “inactive” in each case. Moreover, in experiment [14], the Potency entry is “inactive”.

`CC#Cc1cc(C)nc(Nc2ccccc2)n1`: the molecule was classed as inactive in experiment [1] and in experiment [3]. For the same molecule, the Potency result in experiment [2], in experiment [5], in experiment [7], in experiment [8], in [9] and in [15] was “inactive” throughout. Also, the Potency entry in [10] and in experiment [14] was “inactive” in each case. In addition, the Potency was 30.6 µM (active) in experiment [6]; 35.5 µM (active) in [11]; 35.5 µM (active) in experiment [12]; 1.59 µM (active) in experiment [13]; 63.2 µM (active) in experiment [16].

As for `CN1C(=O)COc2c(C(=O)NC3CN4CCC3CC4)cc(Cl)cc21` (centres undefined), the result in [1] and in experiment [3] was inactive. In addition, the Potency result in experiment [2], in [5], in [6], in experiment [15], in experiment [10] and in experiment [11] was “inactive” throughout. Also, the Potency result in experiment [12], in [13], in [14] and in experiment [16] was “inactive” throughout. Also, the max activation in experiment [17] was -0.408%. Besides, the Potency in experiment [7] was 38.9 µM (active).

As to `CNC(=O)Oc1cc(C)c(N(C)C)c(C)c1`, the molecule was classed as inactive in [1] and in experiment [3]. For the same molecule, the Potency result in [2], in experiment [5], in [12], in experiment [14] and in experiment [16] was “inactive” each time. The Potency in experiment [6] was 30.6 µM (active); in experiment [7] it was 2.52 µM (active); in [8] it was 2.25 µM (active); in [9] it was 797 nM (active); in [15], 12.6 µM (active); in experiment [11], 79.7 µM (active). The Potency in experiment [13] was 10 µM (active).

`CCC1(c2cccc(O)c2)CCCCN(C)C1` (centres undefined): the molecule was classed as inactive in experiment [1], in experiment [3] and in experiment [4]. Besides, the Potency entry in [2], in [5], in experiment [6], in experiment [18], in experiment [11] and in [13] was “inactive” each time. For the same molecule, the Potency entry in [14] and in experiment [16] was “inactive” throughout. Further, the max activation in [17] is -1.16%. Also, the Potency in experiment [10] is 15.5 µM (active).

The values above are taken from PubChem BioAssay (Tox21).
